Most compounds without a hit are left out; they make up all but 3% or so of the library.
IP6K1 inhibitor – Primary qHTS assay for small molecule inhibitors of Inositol hexaphosphate kinase 1 (IP6K1) | Inositol hexakisphosphate kinase 1 (Homo sapiens), Q92551 | IP6K1 kinase, ADP-Glo luminescence, 2 h; stronger effect = lower value | hit rate 0.81% among 140,000 | AID 1645851, 2021 | activity change, % (series mostly up to about 58 µM); in the data active = activity change below about -25%; note: % is set by controls: 0 for no effect and ±100 for the full control effect
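ADP-Glo luminescence measures ADP made by human IP6K1 during a 2 h RT reaction with ATP/IP6 (mix at 1.3 mM/130 uM); top library doses 57.5 and 19.1 uM final.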
HEK293 viab – GF-AFC viability counterscreen for inhibitors of alpha-synuclein gene (SNCA) expression; Potency, µM (titrated, usually from 57.1 µM), for inactives: at the top dose activity change, negative = cytotoxicity, usual class: cytotoxic; hit rate 0.12% among 150,000; HEK-293-SNCA-luc viability, GF-AFC fluorescence, 24 h;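 note: potency is the fitted concentration of half-maximal effect; 0% = DMSO-treated cells and -100% = medium-only wells without cells; nearly all actives have a fitted effect of over 30% in size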
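Cytotoxicity counterscreen: after 24 h compound treatment of genome-edited SNCA-luciferase HEK-293 cells, live-cell protease substrate GF-AFC read by fluorescence after 30 min; activity scaled between DMSO (0%) and medium-only (-100%), curves Hill-fitted.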
KDM5B inh – Primary screen for KDM5B Histone Demethylases FDH-coupled qHTS; hit rate 2.6% among 220,000; Potency, µM (top dose mostly 57.7 µM), most hits filed as inhibitors; KDM5B demethylase, FDH-coupled NADH fluorescence (FDH is formaldehyde dehydrogenase); Lysine-specific demethylase 5B (Homo sapiens), Q9UGL1; note: potency is the fitted concentration of half-maximal effect; 0% is about no effect; nearly all actives have a fitted effect of over 70% in size
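Compound dilutions met 200 nM (final) KDM5BΔAP for 10 min at room temperature before substrate addition. The substrate mix held 12.5 µM H3K4me3 with cofactors 25 µM α-ketoglutarate and 50 µM Fe²⁺. NADH signal gain over 30 min defined activity.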
SNCA expr inhib – Primary qHTS assay for inhibitors of alpha-synuclein gene (SNCA) expression | HEK-293 SNCA-luciferase knock-in, luminescence, 24 h | Potency, µM (titrated, usually from 57.2 µM), for the others: at the top dose activity change, negative = inhibition, most hits filed as inhibitors | hit rate 0.17% among 140,000 | AID 1671194, 2021;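 note: potency is the fitted concentration of half-maximal effect; plate controls were DMSO cells for no effect and cell-free wells for full effect; nearly all actives have a fitted effect of over 45% in size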
Starred values were filed as active, the others as inactive; i = inactive; ? = inconclusive; nt = no result given; [ ] = dose if it differs, or a comment. Unless noted, calls come from the whole dose curve; as a rule, active = well fitted curve in the direction sought with a large enough effect; inconclusive = small, poorly fitted or top-dose-only effect, or another doubt; inactive = no such curve, though single readings can be large; an effect the other way counts as inactive or inconclusive.

SMILES | IP6K1 inhibitor | HEK293 viab | KDM5B inh | SNCA expr inhib
Cn1cc([C@@H](NC(=O)c2nc3ccccc3[nH]c2=O)C2CC(O)C2)cn1 (stereo partly specified) | -8 | 11% | 32µM* | 20%
COc1ccc(-c2cnc3[nH]cc(CC(=O)NC4CCC(O)CC4)c3c2)cc1 (stereo unspecified) | -14 | -16%[87.6 µM] | ? | 8%[87.6 µM]
Cc1ccsc1C(=O)NCC1Cn2cccc2CN1C (stereo unspecified) | -8 | 12% | 32µM* | 40%
O=C(Cc1c[nH]c2ncc(-c3cccc(OC(F)(F)F)c3)cc12)NCc1cccnc1 | -13 | -16%[87.6 µM] | 28µM* | -11%[87.6 µM]
CC(C)C(NC(=O)c1cccc(C#N)c1)C(=O)N1CCN(c2ccccn2)CC1 (stereo unspecified) | 8 | -7% | ? | -5%
COc1cccc(CN2Cc3nc(-c4cc5ccccc5o4)ccc3OCC2=O)c1 | -9 | -7%[87.6 µM] | 50µM* | 1%[87.6 µM]
Cc1noc(-c2ccn3c(CNC(=O)c4cccc(F)c4)nnc3c2)n1 | 14 | 0% | 28µM* | ?
CCn1c(CO)nnc1C1CC(NC(=O)NCCc2ccccc2F)C1 (stereo unspecified) | 7 | -4% | i | 31%
CC(C)NC(=O)c1nc(-c2cccc(C(F)(F)F)c2)c2ccccn12 | 31 | 6% | ? | -4%
CC(C)(C)C(=O)Nc1ccc(-c2nc3ccccc3s2)cc1 | -6 | -9% | i | 1.4µM*
O=Cc1ccc(-c2cccc(Cl)c2)cc1 | -14 | 5%[87.6 µM] | 32µM* | -9%[87.6 µM]
O=C(NCc1ccc(C(F)(F)F)cc1)c1cc(-c2ccsc2)c2nncn2n1 | 14 | -13% | nt | -4%
CC(C)C[C@H](NC(=O)CNC(=O)c1cc(Cl)ccc1Cl)B(O)O | nt | ? | nt | 0.54µM*
CN(C)C(=O)C(Cl)c1ccccc1 (stereo unspecified) | nt | nt | i | nt
O=C(NCCN1CCOCC1)c1ccc2nccn2c1 | 17 | 1%[87.6 µM] | nt | -1%[87.6 µM]
O=C(N[C@@H]1CCOC[C@H]1OCCO)c1cc(C2CC2)nc2ccccc12 | -6 | -6% | 28µM* | 3%
O=C(NCCc1ccc(F)cc1)C1CCCCN1Cc1ccc(-c2cccs2)cc1 (stereo unspecified) | 6 | 1% | nt | ?
c1cn(-c2ccc(-c3cscn3)cc2)c(-c2cc3n(n2)CCCNC3)n1 | 2 | 5% | i | 11%
COc1ccc(Cl)cc1-c1ccc2c(c1)C(=O)N1C[C@@H](NS(=O)(=O)c3ccc(F)cc3)C[C@H]1C(=O)N2 | -5 | ? | 32µM* | ?
CC(C)Oc1cccc2c1c(NC(=O)c1ccn(C)n1)nn2Cc1ccccc1 | 19 | -25% | 25µM* | ?
Cc1ccccc1S(=O)(=O)N1CCCC(CCC(=O)NC2CC2)C1 (stereo unspecified) | 2 | 5% | 14µM* | ?
CCn1nccc1C(=O)N1CCC(Cc2ccc(C(=O)NCCOC)cc2)CC1 | -5 | 0% | i | 10%
COc1ccc(-c2cc(C(=O)NCCc3ccccc3F)c3cnn(C)c3n2)cc1 | 7 | -20% | nt | -12%
O=C(NCCc1nc(Cc2ccccc2)no1)c1ccc2nccn2c1 | -14 | 3% | 18µM* | -3%
Cc1ccc(NC(=O)Cn2nc3c(cc2=O)CCCCC3)cc1C | 10 | 1% | i | 11%
SMILES | IP6K1 inhibitor | HEK293 viab | KDM5B inh | SNCA expr inhib
O=C(NCCN1CCCC1)c1nnn2cc(-c3ccccc3)[nH]c(=O)c12 | 0 | 8% | 2.5µM* | -11%
C=CCNC(=O)c1ccc2cncn2c1 | 10 | -4%[87.6 µM] | 32µM* | 0%[87.6 µM]
COc1ccc(C(=O)N[C@@H]2CN(Cc3ccccc3)C[C@H]2CN(C)C)cc1 | 6 | -8% | nt | ?
O=C(NCc1cccs1)c1cc(Br)cn2ccnc12 | 1 | 8%[87.6 µM] | 40µM* | 95%[87.6 µM]
COc1ccc(C(=O)NC2CCCN(Cc3ccc(-c4cccc(OC)c4)cc3)C2)cc1 (stereo unspecified) | 8 | -27% | nt | -6%
CC(C)Cc1nc2nccc(-c3cccs3)n2n1 | 2 | 9% | 25µM* | 13%
O=C(O)Cn1ccc2cc(OCc3cccc(-c4ccc(F)cc4F)c3)cnc21 | -19 | 1%[87.6 µM] | 35µM* | 8%[87.6 µM]
CCn1ncc(NC(=O)Cn2ncc3cc(-c4ccc(C(=O)N(C)C)cc4)ccc32)n1 | -5 | -16% | ? | 23%
COc1ccc(C(=O)N2CCC(Oc3ccc(-c4noc(C5CC5)n4)cc3)C2)cn1 (stereo unspecified) | 6 | -20% | nt | 2%
O=C(c1cccc(F)c1)N1CCN(c2nnc3ccc(Cl)cn23)CC1 | 18 | -1% | 14µM* | 3%
Cc1ccc(-c2ccc(CCC(=O)O)n2-c2ccc(C)c(Cl)c2)cc1 | -23 | 4% | ? | 49%
COc1ccc(F)cc1-c1cccc(C(=O)NCC(=O)NCCC2CCCCC2)c1 | -2 | nt | nt | nt
CNC(=O)C(=O)N1C[C@H](C(=O)NC)[C@H]2c3ccccc3N(CCOC)C(=O)[C@]21C | -8 | 9%[23.9 µM] | nt | -2%[25.6 µM]
Cc1cc(Cl)ccc1-c1ccc(C=O)cc1 | -18 | -12%[87.6 µM] | 79µM* | 4%[87.6 µM]
CC(C)Oc1cccc2c1c(NC(=O)C1CCCO1)nn2Cc1ccccc1 (stereo unspecified) | -5 | -4% | i | -7%
COC(=O)N1CCC(C(=O)N2CCC(c3nc4ncccc4[nH]3)CC2)C1 (stereo unspecified) | -7 | 2% | nt | ?
COc1ccc(-c2nc(C)nc3c2CN(C(=O)Nc2ccccc2)CC3)cc1 | -5 | 7% | nt | 12%
COc1ccc(-c2[nH]nc3ncc(-c4ccc(F)cc4OC)nc23)c(C)c1 | 10 | 0%[87.6 µM] | 7.9µM* | -7%[87.6 µM]
CCNc1ncnc2sc3c(c12)CCN(C(=O)CCOC)C3 | -9 | 7% | ? | -14%
O=C(NCCc1ccc(Cl)cc1)c1ccc2nnc(-c3ccoc3)n2c1 | -14 | -6% | nt | -4%
Cn1cc(-c2cc(=O)c3ccnc(NCc4ccc(F)cc4)c3o2)cn1 | -15 | 2%[87.6 µM] | 32µM* | -28%[87.6 µM]
COCCNc1ncccc1-c1noc([C@@H]2CCCN2Cc2ccccn2)n1 | -12 | -26%[87.6 µM] | 32µM* | ?
Oc1cccc(-c2cc(-c3cccnc3)c3cncn3c2)c1 | -9 | -8%[87.6 µM] | ? | ?
